Test results as given in PubChem BioAssay (EPA / NIEHS).
Records with an inconclusive call do not appear. The source made the active and inactive calls. Rule for the calls: active = hit-call score of the fitted dose curve at least 0.9, where 1 is the maximum; inconclusive = response in the unintended direction; inactive = score below 0.9.

What follows are compounds tested on xenobiotic metabolism (CYP1A2), CYP1A2 (gene 1544) (assay: CLD_CYP1A2_24hr: CellzDirect (CLD) Gene Expression Assay for xenobiotic metabolism (CYP1A2) at 24 hours (AID 2283683)).
Method: CLD_24hr is a cell-based, multiplexed-readout assay that uses hepatocyte, a human liver primary cell, with measurements taken at 24 hours after chemical dosing in a 96-well plate.CLD_CYP1A2_24hr is one of 16 assay component(s) measured or calculated from the CLD_24hr assay. It is designed to make measurements of mRNA induction, a form of inducible reporter, as detected with chemiluminescence signals by Quantitative Nuclease Protection Assay (qNPA) technology.Data from the assay component CLD_CYP1A2_24hr was analyzed at the endpoint, CLD_CYP1A2_24hr, in the positive analysis fitting direction relative to DMSO as the negative control and baseline of activity. Using a type of inducible reporter, gain-of-signal activity can be used to understand changes in the reporter gene as they relate to the gene CYP1A2. Furthermore, this assay endpoint can be referred to as a primary readout. To generalize the intended target to other relatable targets, this assay endpoint is annotated to the cyp intended target family, where subfamily is xenobiotic metabolism.
Human hepatocyte cultures were treated daily for two consecutive days with fresh dosing solutions containing appropriate concentrations of the 320 ToxCast chemicals (chemical identities were blinded to CellzDirect and other ToxCast collaborators), vehicle control (0.2% DMSO), and positive control inducers as summarized in Table 1. Due to the large number of treatment groups and chemicals examined, the ToxCast chemicals were divided into two groups (spanning two independent cultures of hepatocytes from separate donor preparations (Hu778: ToxCast plates 1 and 2; Hu776: ToxCast plates 3 and 4). Each preparation of human hepatocyte cultures was treated with respective vehicle control, medium only control, set of six positive controls/reference chemicals for the five hepatic receptor pathways, and a subset of eight of the ToxCast chemicals (indoxacarb, pyrithiobac-sodium, norflurazon, cyhalofop-butyl, methomyl, thiram, acetochlor, and propiconazole). These replicate data, coupled with internal replicates designed within the blinded ToxCast chemical library, provided additional data to evaluate interindividual differences between hepatocyte preparations and their potential impact on chemical profiles.Cell morphology and integrity were evaluated using phase-contrast microscopy as an indicator of hepatocyte cell health (Tyson & Green, 1987). Cultures for each treatment group (i.e., media, vehicle [0.2% DMSO], positive control inducers [multiple concentrations], and the ToxCast chemicals [multiple concentrations]) were observed and cell morphology was assessed relative to vehicle control cultures at each harvest time point (0, 6, 24, or 48 h). […] Images were evaluated at the conclusion of the study to assess changes in cell integrity and account for the effects of chemical exposure on uncharacteristic changes in concentration-dependent gene expression profiles. The results from these determinations of apparent cytotoxicity were annotated (yes/no) alongside the corresponding qNPA data for reference.At the conclusion of each treatment period, hepatocyte cultures (96-well) were washed with 1 volume of HBSS, lysed by addition of 25 ul ArrayPlate lysis buffer (HTG, Tucson, AZ), and 70 ul/well of Denaturation Oil, denatured by incubation at 95C for 10 min, and frozen at approximately -70C until analysis by nuclease protection assay (qNPA) (Roberts et al., 2007). For qNPA analysis, cell lysates were thawed at 50C for approximately 30 min, qNPA probes were added, and samples were incubated at 95C for 10 min to begin the detection process by denaturing the target RNA, dissociating the duplexes and secondary structure hybridization. At the conclusion of the hybridization period, S1 nuclease reagent was added to each sample to digest all nonprotected nucleotides at 50C for 60-90 min. […]

**Q.** With `O=C(O)C1(C(=O)Nc2ccc(Cl)cc2Cl)CC1` as the compound, how does the AC50 read?
**A.** 20 µM (active)

**Q.** Which AC50 does the source give for `CSC(=O)c1cccc2nnsc12` here?
**A.** 20 µM (active)

**Q.** With `N#CSCSc1nc2ccccc2s1` as the compound, how does the AC50 read?
**A.** 7.18 µM (active)

**Q.** Which AC50 does the source give for `CCCCOC(=O)[C@@H](C)Oc1ccc(Oc2ccc(C(F)(F)F)cn2)cc1` here?
**A.** 20 µM (active)

**Q.** For `CCC(C)OC(=O)N1CCCCC1CCO` (stereo not given), which outcome is on record?
**A.** inactive

**Q.** With `Cc1nn(C)c(Oc2ccccc2)c1C=NOCc1ccc(C(=O)OC(C)(C)C)cc1` as the compound, how does the AC50 read?
**A.** 37.4 µM (active)

**Q.** With `CCSC(=O)N(CC(C)C)CC(C)C` as the compound, how does the outcome read?
**A.** inactive

**Q.** With `c1ccc(Nc2ccccc2)cc1` as the compound, how does the AC50 read?
**A.** 6.41 µM (active)

**Q.** Which AC50 does the source give for `c1ccc2[nH]c(-c3cscn3)nc2c1` here?
**A.** 0.345 µM (active)

**Q.** How did the outcome turn out when `CCN(CC)C(=O)c1cccc(C)c1` was run?
**A.** inactive

**Q.** `COC(=O)c1cccc(C)c1S(=O)(=O)NC(=O)Nc1nc(OCC(F)(F)F)nc(N(C)C)n1` was tested. Which AC50 did it give?
**A.** 6.03 µM (active)

**Q.** `COC(=O)c1ccc(CNS(C)(=O)=O)cc1S(=O)(=O)NC(=O)Nc1nc(OC)cc(OC)n1` was tested. Which outcome did it give?
**A.** inactive

**Q.** `CC1(C)C(C=C(Cl)Cl)C1C(=O)OCc1cccc(Oc2ccccc2)c1` (stereo not given) was tested. Which outcome did it give?
**A.** inactive

**Q.** How did the outcome turn out when `CCOC(=O)[C@H](C)Oc1ccc(Oc2nc3ccc(Cl)cc3o2)cc1` was run?
**A.** inactive

**Q.** `CCOC(=O)NCCOc1ccc(Oc2ccccc2)cc1` was tested. Which outcome did it give?
**A.** inactive

**Q.** `Oc1ccc(C(c2ccc(O)cc2)C(Cl)(Cl)Cl)cc1` was tested. Which outcome did it give?
**A.** inactive

**Q.** How did the outcome turn out when `CCOC(=O)C(C)Oc1ccc(Oc2nc3ccc(Cl)cc3o2)cc1` (stereo not given) was run?
**A.** inactive

**Q.** For `CN(C)C(=O)Nc1ccc(Cl)c(Cl)c1`, which AC50 is on record?
**A.** 4.42 µM (active)

**Q.** Which outcome does the source give for `CC(C)(C)[C@@H](O)[C@@H](Cc1ccc(Cl)cc1)n1cncn1` here?
**A.** inactive

**Q.** How did the outcome turn out when `S=C([S-])NCCNC(=S)[S-].[Mn+2]` was run?
**A.** inactive

**Q.** Which outcome does the source give for `S=C(S)NCCNC(=S)S.[Mn+2].[S-]C([S-])=NCCN=C([S-])[S-].[Zn+2]` here?
**A.** inactive

**Q.** How did the outcome turn out when `OB(O)O` was run?
**A.** inactive

**Q.** With `COc1nc(C)nc(NC(=O)NS(=O)(=O)c2ccccc2OCCCl)n1` as the compound, how does the outcome read?
**A.** inactive

**Q.** How did the outcome turn out when `CCCCC(CC)COC(=O)c1ccccc1C(=O)O` (stereo not given) was run?
**A.** inactive

**Q.** For `CCCN(CCC)c1c([N+](=O)[O-])cc(C(F)(F)F)c(N)c1[N+](=O)[O-]`, which AC50 is on record?
**A.** 2.34 µM (active)

**Q.** With `O=C(Nc1ccc([N+](=O)[O-])cc1Cl)c1cc(Cl)ccc1O` as the compound, how does the AC50 read?
**A.** 3.97 µM (active)

**Q.** `COC(=O)c1ccccc1C(=O)O` was tested. Which outcome did it give?
**A.** inactive

**Q.** Which outcome does the source give for `COc1c(Cl)ccc(Cl)c1C(=O)O` here?
**A.** inactive

**Q.** How did the AC50 turn out when `CCN(Cc1c(F)cccc1Cl)c1c([N+](=O)[O-])cc(C(F)(F)F)cc1[N+](=O)[O-]` was run?
**A.** 0.418 µM (active)

**Q.** How did the outcome turn out when `CCCCCCC(C)OC(=O)COc1nc(F)c(Cl)c(N)c1Cl` (stereo not given) was run?
**A.** inactive

**Q.** With `CCNc1nc(N)nc(Cl)n1` as the compound, how does the outcome read?
**A.** inactive

**Q.** How did the AC50 turn out when `COC(=O)c1ccccc1S(=O)(=O)NC(=O)Nc1nc(OC(F)F)cc(OC(F)F)n1` was run?
**A.** 0.233 µM (active)

**Q.** For `CCOC(=O)C(C)Oc1ccc(Oc2cnc3cc(Cl)ccc3n2)cc1` (stereo not given), which outcome is on record?
**A.** inactive

**Q.** `CCCN(CCC)C(=O)SCC` was tested. Which outcome did it give?
**A.** inactive

**Q.** How did the AC50 turn out when `CCCCC(CC)CN1C(=O)C2C3C=CC(C3)C2C1=O` (stereo not given) was run?
**A.** 7.81 µM (active)

**Q.** With `COC(=O)c1ccc(I)cc1S(=O)(=O)NC(=O)Nc1nc(C)nc(OC)n1` as the compound, how does the outcome read?
**A.** inactive

**Q.** `CCCCOCCOCCOCc1cc2c(cc1CCC)OCO2` was tested. Which AC50 did it give?
**A.** 0.858 µM (active)

**Q.** With `COC(=O)c1c(Cl)nn(C)c1S(=O)(=O)NC(=O)Nc1nc(OC)cc(OC)n1` as the compound, how does the AC50 read?
**A.** 0.797 µM (active)

**Q.** With `C#CCOC(=O)[C@@H](C)Oc1ccc(Oc2ncc(Cl)cc2F)cc1` as the compound, how does the outcome read?
**A.** inactive

**Q.** Which outcome does the source give for `CCCCCOC(=O)COc1cc(N2C(=O)C3=C(CCCC3)C2=O)c(F)cc1Cl` here?
**A.** inactive
